Out of some 44,000 sequences screened, about 5,100 (12%) were called active. No stated cut-off is given here; in the data, active = GI50 up to about 1.1 µM and inactive = higher. What follows is part of a selection rich in actives, with near analogues and random picks from the rest. Entries with a potency or affinity are not part of this list.

The test system of this test is MCF7.
On to “[Bis(aminomethyl)tetramethylenesilane]tetrachloropaltinum(IV), CHEMBL2146189”, for which the GI50 stood at 1640 nM.
“[Bis(aminomethyl)dimethylsilane]tetrachloroplatinum(IV), CHEMBL2146190” registered a 50% growth inhibitory concentration (GI50) of 2970 nM.
SENNOSIDES, CHEMBL2108559 showed a GI50 of 183 nM.
Substance “[Bis(aminomethyl)tetramethylenesilane]dichloropaltinum(II), CHEMBL2146205” returned a GI50 of 2220 nM.
The substance “[Bis(aminomethyl)pentamethylenesilane]dichloropaltinum(II), CHEMBL2146202” displayed a GI50 of 249 nM.
In the case of CISPLATIN, CHEMBL11359 it was 3010 nM.
The figure for “[Bis(aminomethyl)pentamethylenesilane]tetrachloropaltinum(IV), CHEMBL2146204” is 290 nM.

One may read the GI50 as the concentration at which growth is held to half of that of the control.

Values taken from ChEMBL document CHEMBL1201862, “PubChem BioAssay data set” (2004).
